# “And” between values parts separate entries of the source, which are not always exact repeats. Equal entries are not always repeated. The source made the active and inactive calls. The calls were made as follows: active = hit-call score of the fitted dose curve at least 0.9, where 1 is the maximum; inactive = score below 0.9.
# Experiments:
# [1] = read-out: Thrombomodulin, THBD (gene 7056); assay: BSK_CASM3C_Thrombomodulin: BioMAP Diversity Plus: CASM3C Assay for Thrombomodulin Biomarker Activity (AID 2283051); settings: primary human coronary artery smooth muscle cells; actives raise or lower the signal;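 also: thrombomodulin protein level measured by ELISA 24 h after dosing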
# [2] = read-out: Tissue Factor, F3 (gene 2152); assay: BSK_CASM3C_TissueFactor: BioMAP Diversity Plus: CASM3C Assay for Tissue Factor Biomarker Activity (AID 2283052); settings: primary human coronary artery smooth muscle cells; actives raise or lower the signal;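 also: cell surface tissue factor protein level read by ELISA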
# [3] = read-out: Interferon-gamma inducible Protein 10 (IP10), CXCL10 (gene 3627); assay: BSK_hDFCGF_IP10: BioMAP Diversity Plus: hDFCGF Assay for Interferon-gamma inducible Protein 10 (IP10) Biomarker Activity (AID 2283053); settings: primary human foreskin fibroblasts; actives raise or lower the signal
# Summary of the method: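 Chemical-treated human skin fibroblasts (primary) were sampled at 24 h for IP-10 by ELISA. Both increases and decreases relative to DMSO were scored.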
# [4] = read-out: Urokinase-type plasminogen activator receptor (uPAR), PLAUR (gene 5329); assay: BSK_CASM3C_uPAR: BioMAP Diversity Plus: CASM3C Assay for Urokinase-type plasminogen activator receptor (uPAR) Biomarker Activity (AID 2283054); settings: primary human coronary artery smooth muscle cells; actives raise or lower the signal;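 also: cell-surface uPAR protein level quantified by ELISA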
# [5] = read-out: Vascular cell adhesion molecule 1 (VCAM1), VCAM1 (gene 7412); assay: BSK_CASM3C_VCAM1: BioMAP Diversity Plus: CASM3C Assay for Vascular cell adhesion molecule 1 (VCAM1) Biomarker Activity (AID 2283055); settings: primary human coronary artery smooth muscle cells; actives raise or lower the signal;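 also: VCAM-1 protein level quantified by ELISA on the cells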
# [6] = read-out: Collagen III, COL3A1 (gene 1281); assay: BSK_hDFCGF_CollagenIII: BioMAP Diversity Plus: hDFCGF Assay for Collagen III Biomarker Activity (AID 2283056); settings: primary human foreskin fibroblasts; actives raise or lower the signal
# Summary of the method: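 Cells: human foreskin fibroblasts, primary. Dosing followed by 24 h incubation, then ELISA for collagen III. Both increases and decreases scored relative to DMSO.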
# [7] = read-out: Epidermal growth factor receptor (EGFR), EGFR (gene 1956); assay: BSK_hDFCGF_EGFR: BioMAP Diversity Plus: hDFCGF Assay for Epidermal growth factor receptor (EGFR) Biomarker Activity (AID 2283057); settings: primary human foreskin fibroblasts; actives raise or lower the signal
# Summary of the method: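 Cell-based multiplexed assay in primary human foreskin fibroblasts. EGFR is read by ELISA 24 h after treatment and compared with DMSO controls.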
# [8] = read-out: Interleukin-8 (IL8), CXCL8 (gene 3576); assay: BSK_hDFCGF_IL8: BioMAP Diversity Plus: hDFCGF Assay for Interleukin-8 (IL8) Biomarker Activity (AID 2283058); settings: primary human foreskin fibroblasts; actives raise or lower the signal
# Summary of the method: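 IL-8 levels from compound-treated primary human fibroblasts were read by ELISA at 24 h, with DMSO serving as baseline for bidirectional fitting.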
# [9] = BSK_hDFCGF_Proliferation: Cell Proliferation Assessment in the BioMAP Diversity Plus: hDFCGF Assay (AID 2283059); settings: primary human foreskin fibroblasts;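 also: curves fitted for both rise and fall of signal versus DMSO baseline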
# Summary of the method: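 This proliferation readout used SRB total-protein staining of human foreskin fibroblasts […], normalized to DMSO with bidirectional curve fitting.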
# [10] = read-out: Macrophage colony-stimulating factor (MCSF), CSF1 (gene 1435); assay: BSK_hDFCGF_MCSF: BioMAP Diversity Plus: hDFCGF Assay for Macrophage colony-stimulating factor (MCSF) Biomarker Activity (AID 2283060); settings: primary human foreskin fibroblasts; actives raise or lower the signal
# Summary of the method: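 M-CSF levels, determined by ELISA, are taken at 24 h after dosing human skin fibroblasts. Responses in either direction are fitted with DMSO serving as the baseline.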
# [11] = read-out: Monokine induced gamma interferon (MIG), CXCL9 (gene 4283); assay: BSK_hDFCGF_MIG: BioMAP Diversity Plus: hDFCGF Assay for Monokine induced gamma interferon (MIG) Biomarker Activity (AID 2283063); settings: primary human foreskin fibroblasts; actives raise or lower the signal
# Summary of the method: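 MIG signal, determined by ELISA, reflects 24 h chemical exposure of human skin primary fibroblasts. DMSO serves as negative control and baseline.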
# [12] = read-out: Matrix Metallopeptidase 1 (MMP1), MMP1 (gene 4312); assay: BSK_hDFCGF_MMP1: BioMAP Diversity Plus: hDFCGF Assay for Matrix Metallopeptidase 1 (MMP1) Biomarker Activity (AID 2283064); settings: primary human foreskin fibroblasts; actives raise or lower the signal
# Summary of the method: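 MMP1 levels quantified by ELISA 24 h after dosing human dermal fibroblast cultures, with parallel SRB total-protein staining for overt cytotoxicity. Data fitted in both directions against DMSO baseline.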
# [13] = read-out: Vascular cell adhesion molecule 1 (VCAM1), VCAM1 (gene 7412); assay: BSK_hDFCGF_VCAM1: BioMAP Diversity Plus: hDFCGF Assay for Vascular cell adhesion molecule 1 (VCAM1) Biomarker Activity (AID 2283065); settings: primary human foreskin fibroblasts; actives raise or lower the signal
# Summary of the method: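 Cells are dosed, cultured for 24 h, then VCAM-1 is quantified by ELISA; signal increases and decreases are both fitted relative to DMSO.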
# [14] = read-out: Plasminogen activator inhibitor-1 (PAI1), SERPINE1 (gene 5054); assay: BSK_hDFCGF_PAI1: BioMAP Diversity Plus: hDFCGF Assay for Plasminogen activator inhibitor-1 (PAI1) Biomarker Activity (AID 2283066); settings: primary human foreskin fibroblasts; actives raise or lower the signal
# Summary of the method: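 Human skin fibroblast cultures receive chemical for 24 h before PAI-1 is measured by ELISA; signal changes are fitted bidirectionally against DMSO-treated wells.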
# [15] = read-out: Intercellular Adhesion Molecule 1 (ICAM1), ICAM1 (gene 3383); assay: BSK_KF3CT_ICAM1: BioMAP Diversity Plus: KF3CT Assay for Intercellular Adhesion Molecule 1 (ICAM1) Biomarker Activity (AID 2283067); settings: primary human keratinocytes with fibroblasts; actives raise or lower the signal
# Summary of the method: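 Dose the keratinocyte/fibroblast co-culture, wait 24 h, measure ICAM-1 by ELISA, then fit increases or decreases against DMSO. Cytotoxicity is checked in parallel cultures by SRB total-protein staining.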
# [16] = read-out: Interferon-gamma inducible Protein 10 (IP10), CXCL10 (gene 3627); assay: BSK_KF3CT_IP10: BioMAP Diversity Plus: KF3CT Assay for Interferon-gamma inducible Protein 10 (IP10) Biomarker Activity (AID 2283068); settings: primary human keratinocytes with fibroblasts; actives raise or lower the signal
# Summary of the method: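 Signal is secreted/surface IP-10 by ELISA in a human primary skin co-culture of keratinocytes and foreskin fibroblasts, taken 24 h post-dosing; DMSO served as negative control.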
# [17] = BSK_KF3CT_SRB: Viability Assessment in the BioMAP Diversity Plus: KF3CT Assay (AID 2283069); settings: primary human keratinocytes with fibroblasts;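 also: total protein by sulforhodamine B staining as a cytotoxicity measure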
# Summary of the method: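 Cytotoxicity was gauged by SRB staining (0.1% SRB, 10% TCA fixation, 560 nm) of parallel cultures at 24 h. The cells were primary human skin keratinocytes co-cultured with fibroblasts, and activity was fitted in both directions against DMSO.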
# [18] = read-out: Interleukin-1 alpha (IL1a), IL1A (gene 3552); assay: BSK_KF3CT_IL1a: BioMAP Diversity Plus: KF3CT Assay for Interleukin-1 alpha (IL1a) Biomarker Activity (AID 2283070); settings: primary human keratinocytes with fibroblasts; actives raise or lower the signal
# Summary of the method: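 IL-1a was detected by ELISA 24 h after chemical treatment of a co-culture of human skin keratinocytes and foreskin fibroblasts. Gain or loss of signal was fitted against the DMSO baseline.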
smiles,measurement,setting,value
C=CCOC(=O)CCC1CCCCC1,outcome,[1],inactive
same,outcome,[2],inactive
same,outcome,[3],inactive
same,outcome,[4],inactive
same,outcome,[5],inactive
same,outcome,[6],inactive
same,outcome,[7],inactive
same,outcome,[8],inactive
same,AC50,[9],30.8 µM (active) and 37.8 µM (active)
same,outcome,[10],inactive
same,outcome,[11],inactive
same,outcome,[12],inactive
same,outcome,[13],inactive
same,outcome,[14],inactive
same,outcome,[15],inactive
same,outcome,[16],inactive
same,outcome,[17],inactive
same,outcome,[18],inactive
Cc1ccc2n[nH]nc2c1,outcome,[1],inactive
same,outcome,[2],inactive
same,outcome,[3],inactive
same,outcome,[4],inactive
same,outcome,[5],inactive
same,outcome,[6],inactive
same,outcome,[7],inactive
same,outcome,[8],inactive
same,outcome,[9],inactive
same,outcome,[10],inactive
same,outcome,[11],inactive
same,outcome,[12],inactive
same,outcome,[13],inactive
same,outcome,[14],inactive
same,outcome,[15],inactive
same,outcome,[16],inactive
same,outcome,[17],inactive
same,outcome,[18],inactive
CCc1c(C)cc(N)c(CC)c1N,outcome,[1],inactive
same,outcome,[2],inactive
same,outcome,[3],inactive
same,outcome,[4],inactive
same,outcome,[5],inactive
same,outcome,[6],inactive
same,outcome,[7],inactive
same,outcome,[8],inactive
same,outcome,[9],inactive
same,outcome,[10],inactive
same,outcome,[11],inactive
same,outcome,[12],inactive
same,outcome,[13],inactive
same,outcome,[14],inactive
same,outcome,[15],inactive
same,outcome,[16],inactive
same,outcome,[17],inactive
same,AC50,[18],1.94 µM (active)
O=C(O)c1cn(-c2ccc(F)cc2)c2cc(N3CCNCC3)c(F)cc2c1=O,outcome,[1],inactive
same,outcome,[2],inactive
same,outcome,[3],inactive
same,outcome,[4],inactive
same,outcome,[5],inactive
same,outcome,[6],inactive
same,outcome,[7],inactive
same,outcome,[8],inactive
same,outcome,[9],inactive
same,outcome,[10],inactive
same,outcome,[11],inactive
same,outcome,[12],inactive
same,outcome,[13],inactive
same,outcome,[14],inactive
same,outcome,[15],inactive
same,outcome,[16],inactive
same,outcome,[17],inactive
same,outcome,[18],inactive
Nc1cc([N+](=O)[O-])ccc1Cl,outcome,[1],inactive
same,outcome,[2],inactive
same,outcome,[3],inactive
same,outcome,[4],inactive
same,outcome,[5],inactive
same,outcome,[6],inactive
same,outcome,[7],inactive
same,outcome,[8],inactive
same,outcome,[9],inactive
same,outcome,[10],inactive
same,outcome,[11],inactive
same,outcome,[12],inactive
same,outcome,[13],inactive
same,outcome,[14],inactive
same,outcome,[15],inactive
same,outcome,[16],inactive
same,outcome,[17],inactive
same,outcome,[18],inactive
Cc1cc(C2(c3cc(C)c(O)cc3C)OS(=O)(=O)c3ccccc32)c(C)cc1O,outcome,[1],inactive
same,outcome,[2],inactive
same,outcome,[3],inactive
same,outcome,[4],inactive
same,outcome,[5],inactive
same,outcome,[6],inactive
same,outcome,[7],inactive
same,outcome,[8],inactive
same,outcome,[9],inactive
same,outcome,[10],inactive
same,outcome,[11],inactive
same,outcome,[12],inactive
same,outcome,[13],inactive
same,AC50,[14],20 µM (active) and 4.95 µM (active)
same,outcome,[15],inactive
same,outcome,[16],inactive
same,outcome,[17],inactive
same,outcome,[18],inactive

# Source: PubChem BioAssay (EPA / NIEHS)
